MCF10A rerep – DNA re-replication induction in MCF 10a cells; 2.9% of 350,000 active; MCF 10A DNA re-replication, Hoechst nuclear intensity, 48 h; Potency, µM (series often up to 46.1 µM), inactives show at the highest dose activity, positive = re-replication, hits mostly activators; AID 624296; further: % of control where 0% means no effect; nearly all actives have a fitted effect of over 50% in size
ELG1 DNA repair – ELG1-dependent DNA repair inhibition | HEK293T ELG1-luciferase reporter, luminescence, 16 h; DNA damage induced by 5-fluorouridine | Potency, µM (top dose mostly 46.1 µM), for inactives: top-dose activity change, negative = inhibition, actives largely listed as inhibitors | 2.3% of 330,000 active | AID 504467; further: on the % scale 0 is the no-effect control and ±100 the full control effect; nearly all actives have a fitted effect of over 55% in size
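Reporter activity after DNA damage by 5-fluorouridine is monitored. Compound-treated cells incubate 16 hr at 37 °C, then ONE-Glo is added for 30 min before luminescence reading.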
Gal4-VP16 FLuc – inhibits Gal4-VP16 luciferase reporter, ROR gamma counter-screen | Drosophila S2 Gal4-VP16 UAS-luciferase, luminescence, 20 h | Potency, µM (series often up to 53.6 µM), for inactives: at the top dose activity, negative = inhibition, actives largely listed as inhibitors | 3.5% of 310,000 active | AID 2546;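 further: Gal4-VP16 expression switched on by copper sulfate through the metallothionein promoter; on the % scale 0 is the no-effect control and ±100 the full control effect; nearly all actives have a fitted effect of over 50% in size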
SW480 rerep – DNA re-replication induction in SW480 cells. Potency, µM (series often up to 46.1 µM), without a hit: at the highest dose re-replication activation, usual class: activators. SW480 DNA re-replication, Hoechst DNA content imaging, 48 h. 1.8% of 340,000 active; further: % of control where 0% means no effect; nearly all actives have a fitted effect of over 55% in size
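Image-based DNA-content assay: after two days of treatment, nuclei were labelled with the DNA dye Hoechst and imaged, and hits were compounds raising the count of nuclei showing high fluorescence intensity.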
RORg inh – blocks mouse ROR gamma transcriptional activity; AID 2551; Drosophila S2 Gal4-RORgamma UAS-luciferase reporter, 20 h; Potency, µM (titrated, usually from 53.6 µM), without a hit: at the highest dose activity change, negative = inhibition, hits mostly inhibitors; P51450; 5.4% of 310,000 active; further: on the % scale 0 is the no-effect control and ±100 the full control effect; nearly all actives have a fitted effect of over 60% in size
Target sequence (P51450 whole entry, looked up, the tested form may be a part): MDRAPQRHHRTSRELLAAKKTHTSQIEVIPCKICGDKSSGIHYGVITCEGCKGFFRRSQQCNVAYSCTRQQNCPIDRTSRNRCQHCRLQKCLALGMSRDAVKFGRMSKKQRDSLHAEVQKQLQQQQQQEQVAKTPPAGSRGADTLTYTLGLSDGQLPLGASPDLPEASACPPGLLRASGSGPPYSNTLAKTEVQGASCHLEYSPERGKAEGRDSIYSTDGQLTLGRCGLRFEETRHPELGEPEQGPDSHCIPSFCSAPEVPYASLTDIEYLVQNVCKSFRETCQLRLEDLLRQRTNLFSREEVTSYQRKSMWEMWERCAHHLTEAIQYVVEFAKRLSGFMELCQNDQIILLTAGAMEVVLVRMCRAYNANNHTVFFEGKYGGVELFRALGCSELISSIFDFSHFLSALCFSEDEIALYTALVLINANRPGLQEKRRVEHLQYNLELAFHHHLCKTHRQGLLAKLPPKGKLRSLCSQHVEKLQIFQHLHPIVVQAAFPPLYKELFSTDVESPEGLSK
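ROR gamma transcriptional activity was tracked as Gal4-UAS luciferase output in stably transfected Drosophila Schneider cells, with compound added 1 hr before 700 uM copper sulfate induction and a 20 hr ambient-temperature incubation.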
Active calls of the source: *; ? = inconclusive; . = not tested or not shown; [ ] = another dose, or the depositor's remark. Only some compounds are listed: those with a hit (about 10% of all), similar ones and a draw of the others. The call rests on the fitted dose curve; in most records, active means well fitted curve in the direction sought with a large enough effect; inconclusive means small, poorly fitted or top-dose-only effect, or another doubt; inactive means no such curve, though single readings can be large; an effect the other way counts as inactive or inconclusive. Potency means the concentration at half of the fitted maximal effect.

SMILES	MCF10A rerep	ELG1 DNA repair	Gal4-VP16 FLuc	SW480 rerep	RORg inh
COC(=O)c1ccccc1S(=O)(=O)C(C)(C)C	5%	-2%	-15%	8%	24%
COc1ccc(C2CC(c3ccccc3)Nc3nc(NC(=O)c4cccs4)nn32)cc1 (configuration not stated)	4%	?	5.6µM*	7%	2.8µM*
CS(=O)(=O)Nc1cccc2cccnc12	1%	-5%	7.9µM*	?	6.3µM*
O=C1C(Br)=C(c2ccccc2)C(c2ccccc2)=C1c1ccccc1	3.7µM*	.	.	2.9µM*	.
Cc1cccc(OCC(=O)O/N=C(\N)c2ccccn2)c1	22%	?	4%	-14%	26%
COc1ccc2cc3cc(C(=O)NCCc4ccc(OC)c(OC)c4)oc3nc2c1	?	5.2µM*	-8%	-1%	-4%
CCCCC1CCC(C(=O)Nc2ccccc2N2CCOCC2)CC1 (configuration not stated)	2%	-6%	.	4%	.
Cc1nnc2n(Cc3ccccc3)c(=O)c3c4c(sc3n12)CN(Cc1ccccc1)CC4	.	1%	-5%	.	-22%[10 µM]
CCCCCCC(=O)N1C/C=C\C(c2ccc(OC)cc2)N(Cc2ccc(F)cc2)C(=O)[C@H]1Cc1ccccc1 (some centres not stated)	-17%	24%	?	-90%[9.22 µM]	-3%
O=C(CSc1nnc(SCc2ccccc2Cl)s1)N/N=C/c1c[nH]c2ccccc12	?	-15%	-38%	.	?
Cc1nc(S/C(=C/c2ccc(-c3cccc(Cl)c3)o2)C(=O)O)n[nH]1	?	7%	3.5µM*	1%	1.3µM*
Cc1ccc(S(=O)(=O)N2CCN(C(=O)C(C)Cn3cncn3)CC2)cc1C (configuration not stated)	-6%	1%	-8%	-7%	-12%
O=C(Nc1ccc([N+](=O)[O-])cc1)Nc1nc(-c2ccc(Cl)s2)cs1	2.9µM*	10µM*	0.89µM*	-45%	4µM*
C=COCCNC(=S)Nc1cccc(Cl)c1	-3%	5%	?	0%	6.3µM*
Cc1c(C(=O)NCCc2ccccc2)oc2ccc(S(=O)(=O)N3CCC4(CC3)OCCO4)cc12	16%	?	6%	2%	?
COc1cccc(CNC(=O)CCS(=O)(=O)c2ccccc2Cl)c1	-2%	16%	.	-10%	.
Cc1ccc(C(=O)Cn2ncsc2=N)cc1	-1%	?	19%	0%	-32%
N#Cc1cnn(-c2cccc(Cl)c2)c1-n1cccc1	?	13%	-5%	23%	15%
Cc1oc(-c2ccccc2)cc1C(=O)NC1CCN(Cc2ccccc2)CC1	-2%	-6%	6%	-12%	-3%
Cn1ccnc1SCC(=O)c1cccc(Br)c1	12%	?	-2%	-9%	-3%
CCOC(=O)c1c(NC(=O)COc2cccc3c2CCN(C)C3=O)sc2c1CCC2	?	18µM*	?	-4%	-29%
CC(=O)n1cc(/C=N/NC(=O)c2ccccc2Cl)c2ccccc21	-6%	?	1%	-8%	-14%
CC(O)CNc1nc2ccccc2n1-c1ncnc2sc3c(c12)CCC3 (configuration not stated)	20%	?	14µM*	0%	?
O=C(COc1ccc(C(=O)c2ccccc2)cc1)NC1CCCCCC1	-56%	?	?	-36%	?
O=C(Nc1ccc(Cc2ccncc2)cc1)c1ccc(S(=O)(=O)N2CCOCC2)cc1	-1%	13µM*	7.1µM*	-7%	-41%
SMILES	MCF10A rerep	ELG1 DNA repair	Gal4-VP16 FLuc	SW480 rerep	RORg inh
Cc1ccc(S(=O)(=O)N(CC2CO2)c2cccc([N+](=O)[O-])c2)cc1 (configuration not stated)	?	?	-20%	18µM*	-12%
COc1ccc(NC(=O)/C(Cl)=C(/Cl)S(=O)Cc2ccccc2Cl)cn1 (configuration not stated)	1µM*	15µM*	4.5µM*	?	1µM*
O=C(CCCCCCN1C(=O)c2ccccc2C1=O)Nc1nccs1	-5%	16µM*	-7%	-3%[9.22 µM]	?
Cc1cc(C)c(C#N)c(Nc2ccccc2Cl)n1	-1%	6%	-3%	-8%	-12%[10 µM]
O=C(CCCSc1nc2ccccc2[nH]1)NCc1ccccc1	-1%	-21%	0%	-12%	12%
COc1cccc(OCCSc2nc(N)cc(N)n2)c1	20%	-5%	6.3µM*	-6%	7.9µM*
CC1CCN(CC(=O)Nc2ccc(S(=O)(=O)N3CCCCC3)cc2)CC1	2.3µM*	-9%	-8%	12%	-1%
Cc1cccc(CSC(=N)N)c1	6%	?	0%	0%	?
CC1CCCC(NC(=O)Cn2cc(Br)ccc2=O)C1C (configuration not stated)	0%	20%	.	-2%	.
O=C(Nc1nc2ccccc2[nH]1)c1cccc(Cl)c1	-4%	?	4.5µM*	-3%	4µM*
COc1ccc2nc(NC(=O)CN(c3ccc(C)cc3)S(=O)(=O)c3c(C)nn(C)c3C)sc2c1	7%	23µM*	18µM*	?	0%
O=C(NC(=S)Nc1ccccc1N1CCCCC1)c1ccccc1	?	-8%	7.9µM*	-3%	1.4µM*
CS(=O)(=O)N1CCN(c2ccccc2NC(=O)c2cc3ccccc3o2)CC1	-2%	21µM*	-4%	-11%	6%
CCOc1ccc2nc(NCCCNC(=O)c3cc(OC)c(OC)c(OC)c3)c(C#N)cc2c1	?	6.5µM*	1%	10µM*	-4%
COc1cc(C2CC(=O)Oc3cc(C)c(Br)c(C)c32)cc(OC)c1OC (configuration not stated)	?	6%	5.6µM*	0%	?
CCN(CC)CCNC(=O)c1ccc(NC(=O)C2CCN(c3ncnc4sc(C)c(C)c34)CC2)cc1	?	?	-16%	21µM*	36%
CCC(C)(C)c1ccc(Oc2ccc(N)cc2)cc1	15µM*	-2%	7.9µM*	18%	-13%
N#Cc1c(-c2ccco2)cc(-c2cccnc2)nc1N	17%	-23%	-5%	0%	?
CCc1ccc(C(=O)COC(=O)CCc2nc3ccccc3c(=O)[nH]2)cc1	-3%	5%	-7%	-5%	-7%
CCOC(=O)c1sc(Nc2nc3cc4c(cc3s2)OCO4)cc1C	?	?	6.3µM*	-7%	5µM*
COc1ccc(-c2nc(CSCC(=O)NC3CCCc4ccccc43)c(C)o2)cc1 (configuration not stated)	16µM*	?	6%	15%	?
O=CNc1c(Cl)cc2c(c1Cl)Cc1cc([N+](=O)[O-])ccc1-2	?	.	.	21µM*	.
O=C1CSC(=S)N1/N=C/c1ccc(O)c(O)c1O	1%	23µM*	-13%	?	-16%
Nc1cc2c3c(cccc3c1)C(=O)N(CCN1CCCC1)C2=O	?	?	-17%	15µM*	-36%

From PubChem BioAssay
